# Experimental data from ChEMBL document CHEMBL4513216, “Probing the Open Global Health Chemical Diversity Library for Multistage-Active Starting Points for Next-Generation Antimalarials” (ACS Infect Dis, 2020).
# The whole screen tested about 69,000 compounds, of which about 8,600 (12%) showed an effect of 50% or more. Many of the other results were omitted from the sample, so strong results are more common in it than they were.
# Test system: Plasmodium berghei
# Assay: Screen against P. berghei liver stage (PbLuc), transformed with Luciferase, at 10uM
# Format: functional, HepG2
# Settings: tested at 10 uM
row,Compound,INHIBITION
1,CC(=O)NCC(=O)N1CCN(Cc2cccnc2)c2ncccc2C1,-14%
2,CN(C)S(=O)(=O)N1C[C@@H]2COC[C@]2(COc2ccccn2)C1,11.5%
3,Cc1nc(Nc2nncs2)cc(C2CNC2)n1,12.75%
4,Cc1cccc(NC(=O)N2CCCn3cnc(CN(C)C(C)C)c3C2)c1,-6.3%
5,CC(Cn1cccn1)NCc1nc(-c2ccccn2)no1 (stereo not drawn),-62.7%
6,FC(F)(F)c1cccc(OC2CCN(Cc3ncc[nH]3)CC2)c1,79.7%
7,Cc1cccc(C2(C(=O)NCC3CN(C)CCO3)CC2)c1 (stereo not drawn),19.8%
8,Cc1ccc(CN(CCCn2ccnc2)Cc2ccccc2O)s1,54.4%
9,O=C(CSCCN1CCOCC1)N1CCc2ccccc2C1,76%
10,Cc1ncccc1Oc1nccnc1C1CCN(C(C)C)CC1,40.9%
11,Cn1ccnc1CN1CCC2(CC1)CN(c1ccccc1)C(=O)CO2,-4.88%
12,O=C(Oc1ccccc1)N1CCC(CNS(=O)(=O)c2cccnc2)CC1,18.2%
13,Cc1cnc(N2C[C@H]3CN(Cc4csc(C)n4)C(=O)[C@H]3C2)nc1,31.4%
14,CCN1C(=O)C(C)(C)c2cc(NC(=O)c3ccn(CC)n3)ccc21,-42.9%
15,Cc1ccccc1C1CCN(CCn2cc(-c3nccn3C)nn2)C1 (stereo not drawn),28%
16,Cc1ccc(S(=O)(=O)NC(=O)CCOCC(C)C)s1,55.9%
17,CC(=O)Nc1nc(C(=O)N2CCCC(n3ccnc3C)C2)cs1 (stereo not drawn),0.411%
18,Cc1nc2ccccc2c(=O)n1CCCC(=O)N1CCNC(=O)CC1,4.37%
19,CC(C)(C)CC(NC(=O)N1CCS(=O)(=O)CC1)C(F)(F)F (stereo not drawn),-47.8%
20,CC(C)=CCCC1(C)C=Cc2c(cc(C)n(CC(=O)O)c2=O)O1 (stereo not drawn),18.3%
21,COCCn1cc(NC(=O)N(CCC(N)=O)Cc2ccccc2)cn1,-1.25%
22,CN(C)CCn1c2c(ccc1=O)CC(NC(=O)c1ccsc1)CC2 (stereo not drawn),37.5%
23,Cc1nc2c(C)cccc2cc1C(=O)N1CCC2(CCN(C)CC2)C1,-17.7%

row,Compound,INHIBITION
1,c1cc(CCNc2ncnc3c2CCN(Cc2ccoc2)CC3)ccn1,12.8%
2,O=C(C1CCCCC1)N1C[C@@H]2CCN(c3cnccn3)C[C@@H]2C1,-15.9%
3,CNS(=O)(=O)c1ccc(CNC(=O)Nc2cn[nH]c2)cc1,50.3%
4,O=C1COC2(CCN(Cc3cccs3)CC2)CN1c1cccnc1,10.7%
5,CC(C(=O)NCc1ccc(N2CCCCC2)nc1)S(C)(=O)=O (stereo not drawn),9.54%
6,O=C(c1cccnc1N1CCN(CCO)CC1)N1CCCC1,43.6%
7,Cc1ccc(C(=O)N(C)CC(=O)NCC(F)(F)F)cn1,42%
8,COCCOc1ccc(NC(=O)N(C)Cc2ccsc2)cn1,31.8%
9,CNC(=O)c1ccc(C(=O)N2CCCCC2Cn2cc(C)cn2)cn1 (stereo not drawn),24.6%
10,CCN(CC)CC(=O)N1CCN(CCCc2ccncc2)CC1,66.5%
11,COCCN(C)C(=O)Nc1ccc2c(ccn2CCOC)c1,58.4%
12,Nc1nc(CNc2nccc(CCC(F)(F)F)n2)cs1,32.7%
13,CN(C)C[C@H]1OC[C@@H]2CCN(C(=O)Cc3cccs3)C[C@@H]21,13.7%
14,O=C(Cn1nc2c(cc1=O)CSCC2)N[C@@H](Cc1ccccc1)C(=O)O,-5.51%
15,CC[C@H]1COCCN1C(=O)CCCn1nnc(-c2ccc(F)cc2)n1,35%
16,O=C(NCCOc1ncc(Cl)cc1Cl)c1ccncc1,39.5%
17,Cc1cc(C)c(S(N)(=O)=O)cc1C(=O)NCCN1CCC(C)CC1,-7.83%
18,CCOCC1CN(CC2CC2)Cc2nn(CC3CC3)cc21 (stereo not drawn),29%
19,CC(=O)N[C@@H]1CN(Cc2ccccc2C#N)C[C@H]1c1ccc(C)cc1,41.3%
20,COCCNC(=O)NC(C)COc1ccc(F)cc1F (stereo not drawn),-2.48%
21,COCCN1CC(=O)c2sc(NCc3ccccc3)nc2C1,-0.371%
22,O=C(Cc1ccsc1)N1CCC(c2n[nH]c3nccnc23)CC1,-0.902%
23,CC(=O)N1CC[C@H]2[C@H](C[C@@H](CN3CCCC3)N2c2nccs2)C1,0.71%

row,Compound,INHIBITION
1,CN1CCCC2(CC1)CCN(C(=O)CCc1ccccc1F)CC2,80%
2,CN(C)C1CCCN(C(=O)CCc2csc(N)n2)CC1 (stereo not drawn),33.9%
3,CCC1=NC(SCC(=O)c2ccc(C)cc2)c2cc(CC)sc2N1 (stereo not drawn),39.1%
4,CC(C)c1nccn1-c1cncc(C2CCCN(C3CCCC3)C2)n1 (stereo not drawn),41.2%
5,Cc1cc(CN2CCN(c3ccnc(-c4ccccc4)n3)CC2)no1,2.29%
6,c1cnn(CC2CN(c3ncnc4ccsc34)CCO2)c1 (stereo not drawn),62.4%
7,O=C(c1ccc[nH]1)N1Cc2nccn2CC(COc2cccnc2)C1 (stereo not drawn),3.58%
8,Cc1cc(S(=O)(=O)Nc2onc(C)c2C)c(C)s1,4.1%
9,O=C(CC1COCCN1S(=O)(=O)c1ccccc1)NCc1ccccn1 (stereo not drawn),68.5%
10,CN1CCCn2c(nc(CNC(=O)c3ccsc3)cc2=O)C1,35.8%
11,CNC(=O)NC(C)c1nc(-c2ccc(Br)cc2)no1 (stereo not drawn),47.8%
12,O=C(CCNC(=O)c1ccoc1)Nc1cccc(F)c1,-4.82%
13,CCc1nnc(NC(=O)NCCN(C)C(=O)OC(C)(C)C)s1,1.98%
14,COc1ccc2c(c1)NC(=O)C2OC(=O)Cc1ccccc1C (stereo not drawn),58.5%
15,O=C(c1ccnc(-n2cnnc2)c1)N1CCCC2(CCNC2)C1 (stereo not drawn),56.5%
16,Cc1c(C2CCCN(C(=O)OC(C)(C)C)C2)n2c(nc1=O)CCC2 (stereo not drawn),13.5%
17,CCCNC(=O)c1ccc(S(=O)(=O)NCC2(O)CCCNC2)cc1 (stereo not drawn),43.4%
18,Cc1noc([C@@H]2C[C@H]3OCC[C@H]3N(Cc3cc(C)c(C)o3)C2)n1,57.9%
19,O=C(NCc1ccco1)[C@H]1CC[C@@H]2[C@@H](CCN2Cc2nccs2)O1,-30.1%
20,CC(C)(C)CNCC1(O)CCCN(Cc2ccccc2F)C1=O (stereo not drawn),7.17%
21,O=C(CCO)N1CC2(CCN(c3ccccc3)C2)C1,61.9%
22,COc1ccc(Nc2nc(N)c(C(C)=O)s2)cc1OC,27.5%
